PubChem BioAssay (NCATS)
Results filed as inconclusive are left out. Where a call stands in place of a potency, no number is given. Unmarked numbers belong to inactive results. Calls of active or inactive are those of the source. Unless noted, calls follow the shape of the dose curve; as a rule, active = well fitted curve in the direction sought with a large enough effect; inconclusive = small, poorly fitted or top-dose-only effect, or another doubt; inactive = no such curve, though single readings can be large; an effect the other way counts as inactive or inconclusive.

Columns and labels:
[1] = molecular target: Cytochrome P450 3A4 (Homo sapiens) (UniProt P08684); experiment: qHTS Assay for Inhibitors and Substrates of Cytochrome P450 3A4 (AID 884); also: nearly all actives have a fitted effect of over 50% in size; also: potency is read from the fitted curve at half-maximal effect
Chain of Cytochrome P450 3A4 (Homo sapiens) (P08684 whole entry, looked up): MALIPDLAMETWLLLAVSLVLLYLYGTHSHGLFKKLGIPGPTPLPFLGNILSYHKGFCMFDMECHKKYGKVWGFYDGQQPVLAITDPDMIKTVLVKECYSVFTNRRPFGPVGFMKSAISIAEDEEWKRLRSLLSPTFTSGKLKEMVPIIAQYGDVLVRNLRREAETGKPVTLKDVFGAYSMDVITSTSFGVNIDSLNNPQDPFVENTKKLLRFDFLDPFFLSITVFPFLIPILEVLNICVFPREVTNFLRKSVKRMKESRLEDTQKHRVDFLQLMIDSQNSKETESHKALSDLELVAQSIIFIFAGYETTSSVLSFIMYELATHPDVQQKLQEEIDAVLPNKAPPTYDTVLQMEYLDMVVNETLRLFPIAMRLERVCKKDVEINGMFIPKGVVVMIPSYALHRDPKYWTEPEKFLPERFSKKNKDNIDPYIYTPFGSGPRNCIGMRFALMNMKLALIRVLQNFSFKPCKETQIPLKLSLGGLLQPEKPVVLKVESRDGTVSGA
In short: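 Luminescent readout of luciferin produced by CYP3A4 (20 nM) dealkylation of Luciferin-PPXE, 25 uM (its KM). NADPH-driven reaction ran 60 min at RT after 10 min compound preincubation; data scaled to 57 uM ketoconazole as 100% inhibition.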

[2] = qHTS Assay for Identification of Small Molecule Agonists for Hypoxia Response Element Signaling Pathway (AID 914; active = well fitted activation curve with a large enough effect in the signal ratio, with a control signal flat, not every such curve was filed as active; the % refers to the signal ratio; also: potency is read from the fitted curve at half-maximal effect); settings: ME-180 (cervical carcinoma) HRE-bla reporter, beta-lactamase ratio, CoCl2, 17 h; activation: active compounds read high
In short: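 Read-out: CCF4 FRET ratio of 460nm to 530nm emission (excitation 405nm) after 2.5 hours at room temperature, taken from HRE-bla ME-180 cells that had been exposed to compound and EC50 CoCl2 for 17 hours.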

[3] = molecular target: ATP-dependent 6-phosphofructokinase (Trypanosoma brucei brucei) (UniProt O15648); experiment: qHTS Assay to Find Inhibitors of T. brucei phosphofructokinase: hit validation (AID 492961);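 also: luminescence reports ADP formed as PFK phosphorylates fructose-6-phosphate with ATP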
Chain of ATP-dependent 6-phosphofructokinase (Trypanosoma brucei brucei) (O15648 whole entry, looked up): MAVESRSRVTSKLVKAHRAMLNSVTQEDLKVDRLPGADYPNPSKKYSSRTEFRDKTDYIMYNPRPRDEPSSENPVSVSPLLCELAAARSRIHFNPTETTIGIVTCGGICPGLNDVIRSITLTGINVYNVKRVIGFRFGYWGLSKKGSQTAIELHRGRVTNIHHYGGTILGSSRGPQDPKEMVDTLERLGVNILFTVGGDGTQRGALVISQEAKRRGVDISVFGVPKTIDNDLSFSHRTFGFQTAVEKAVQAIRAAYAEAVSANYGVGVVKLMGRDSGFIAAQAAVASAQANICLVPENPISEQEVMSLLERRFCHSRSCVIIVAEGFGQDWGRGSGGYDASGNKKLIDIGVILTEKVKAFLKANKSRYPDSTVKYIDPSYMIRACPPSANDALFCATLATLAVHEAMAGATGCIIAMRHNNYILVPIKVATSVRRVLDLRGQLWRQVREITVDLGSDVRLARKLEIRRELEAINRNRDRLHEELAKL
In short: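 ADP-Glo luminescence read-out of ADP formed by 1.25 nM PFK from 0.1 mM ATP and 0.5 mM F6P (TEA pH 8.0, 45 min, RT). Compounds titrated; activity normalized to no-enzyme and full-enzyme controls.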

[4] = qHTS profiling for inhibitors of Plasmodium falciparum proliferation (AID 504749); also: nearly all actives have a fitted effect of over 60% in size; also: potency is read from the fitted curve at half-maximal effect; settings: P. falciparum in erythrocytes, SYBR Green DNA, 72 h
In short: (§1)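 In a 72 h erythrocytic culture (37 C, humidified, 5% CO2) at 2.5% hematocrit and 0.3% starting parasitemia, compounds were tested; SYBR Green I in detergent lysis buffer stained parasite DNA overnight.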

AS120 = experiment: as above; settings: P. falciparum in erythrocytes, SYBR Green DNA, 72 h; series mostly up to 28.7 µM
In short: as §1

ATS189 = experiment: as above; settings: P. falciparum in erythrocytes, SYBR Green DNA, 72 h; series mostly up to 28.7 µM
In short: as §1

CP185 = experiment: as above; settings: P. falciparum in erythrocytes, SYBR Green DNA, 72 h; series mostly up to 28.7 µM
In short: as §1

CP191 = experiment: as above; settings: P. falciparum in erythrocytes, SYBR Green DNA, 72 h; series mostly up to 28.7 µM
In short: as §1

CP192 = experiment: as above; settings: P. falciparum in erythrocytes, SYBR Green DNA, 72 h; series mostly up to 28.7 µM
In short: as §1

CP201 = experiment: as above; settings: P. falciparum in erythrocytes, SYBR Green DNA, 72 h; series mostly up to 28.7 µM
In short: as §1

CP237 = experiment: as above; settings: P. falciparum in erythrocytes, SYBR Green DNA, 72 h; series mostly up to 28.7 µM
In short: as §1

CP247 = experiment: as above; settings: P. falciparum in erythrocytes, SYBR Green DNA, 72 h; series mostly up to 28.7 µM
In short: as §1

DIV30 = experiment: as above; settings: P. falciparum in erythrocytes, SYBR Green DNA, 72 h; series mostly up to 28.7 µM
In short: as §1

HB3 = experiment: as above; settings: P. falciparum in erythrocytes, SYBR Green DNA, 72 h; series mostly up to 28.7 µM
In short: as §1

P94_40 = experiment: as above; settings: P. falciparum in erythrocytes, SYBR Green DNA, 72 h; series mostly up to 28.7 µM
In short: as §1

PC49 = experiment: as above; settings: P. falciparum in erythrocytes, SYBR Green DNA, 72 h; series mostly up to 28.7 µM
In short: as §1

TAB113 = experiment: as above; settings: P. falciparum in erythrocytes, SYBR Green DNA, 72 h; series mostly up to 28.7 µM
In short: as §1

W2 = experiment: as above; settings: P. falciparum in erythrocytes, SYBR Green DNA, 72 h; series mostly up to 28.7 µM
In short: as §1

[5] = molecular target: Cytochrome P450 2C9 (Homo sapiens) (UniProt P11712); experiment: qHTS Assay for Inhibitors and Substrates of Cytochrome P450 2C9 (AID 883); also: nearly all actives have a fitted effect of over 60% in size; also: potency is read from the fitted curve at half-maximal effect
Chain of Cytochrome P450 2C9 (Homo sapiens) (P11712 whole entry, looked up): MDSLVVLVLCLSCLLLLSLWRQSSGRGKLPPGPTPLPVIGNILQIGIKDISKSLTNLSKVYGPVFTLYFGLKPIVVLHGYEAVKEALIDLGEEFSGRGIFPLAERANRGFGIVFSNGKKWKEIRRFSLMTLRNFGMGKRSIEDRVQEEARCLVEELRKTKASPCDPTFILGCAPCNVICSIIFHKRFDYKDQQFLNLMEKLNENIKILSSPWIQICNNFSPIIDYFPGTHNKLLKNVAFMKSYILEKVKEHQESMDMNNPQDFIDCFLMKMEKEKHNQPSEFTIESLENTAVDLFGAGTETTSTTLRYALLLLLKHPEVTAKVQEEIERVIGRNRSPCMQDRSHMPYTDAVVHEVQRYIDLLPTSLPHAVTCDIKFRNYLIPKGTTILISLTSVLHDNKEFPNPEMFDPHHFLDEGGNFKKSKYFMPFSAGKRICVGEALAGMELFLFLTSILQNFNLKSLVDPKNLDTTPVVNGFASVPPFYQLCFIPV
In short: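 Luminescent read-out of deoxyluciferin hydroxylation, normalized to 57uM sulphaphenazole (AC100). Reaction: 10nM enzyme, 100uM Luciferin-H (equal to KM), 25mM KPO4, 10 min compound preincubation, then 60 min with NADPH regeneration, both at 37C.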

[6] = qHTS Assay for Identification of Small Molecule Antagonists for NFkB Signaling Pathway (AID 895; active = well fitted inhibition curve with a large enough effect in the signal ratio, with a control signal flat, not every such curve was filed as active; the % refers to the signal ratio; also: potency is read from the fitted curve at half-maximal effect)
In short: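 Beta-lactamase reporter read-out (460 and 530 nm emission ratio, 405 nm excitation, 2 hrs substrate loading RT) after 5 hr stimulation with 10 pM TNF alpha in compound-treated NFkB-bla ME-180 cells in low-serum medium.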

[7] = at 28.7 µM (top of the series), parasite line A
[8] = at 28.7 µM (top of the series), parasite line B

**Q.** With `CCNc1ncc2nc(CCc3ccccc3)c(=O)n(-c3ccc(OC)cc3)c2n1` as the compound, how does the Potency [1] read?
**A.** 6.31 µM (active)

**Q.** What about the activation [2] of the same compound?
**A.** -1.93%

**Q.** Which outcome [3] does the source give for `OC[C@H](S)CS` here?
**A.** inactive

**Q.** And the activity, negative = inhibition [4, 7]?
**A.** -3.06%

**Q.** And the Potency (AS120)?
**A.** inactive

**Q.** What about the Potency (ATS189) of the same compound?
**A.** inactive

**Q.** What about the Potency (CP185) of the same compound?
**A.** inactive

**Q.** What about the Potency (CP191) of the same compound?
**A.** inactive

**Q.** And the Potency (CP192)?
**A.** inactive

**Q.** And the Potency (CP201)?
**A.** inactive

**Q.** And the Potency (CP237)?
**A.** 2.24 µM (active)

**Q.** What about the Potency (CP247) of the same compound?
**A.** inactive

**Q.** What about the Potency (DIV30) of the same compound?
**A.** inactive

**Q.** What about the Potency (HB3) of the same compound?
**A.** 2 µM (active)

**Q.** What about the Potency (P94_40) of the same compound?
**A.** inactive

**Q.** And the Potency (PC49)?
**A.** inactive

**Q.** What about the Potency (TAB113) of the same compound?
**A.** inactive

**Q.** And the Potency (W2)?
**A.** 2.39 µM (active)

**Q.** For `CN1CCN(c2ncc3nc(-c4ccccc4)c(=O)n(Cc4ccc(F)cc4)c3n2)CC1`, which Potency [2] is on record?
**A.** 3.16 µM (active)

**Q.** With `Oc1c(C(O)(c2ccccc2)c2ccc3ccccc3c2O)ccc2ccccc12` as the compound, how does the Potency [5] read?
**A.** 0.794 µM (active)

**Q.** With `COCCn1c(=O)c(-c2cccc(C#N)c2)nc2cnc(N3CCNCC3)nc21` as the compound, how does the Potency [5] read?
**A.** 3.98 µM (active)

**Q.** And the Potency [2]?
**A.** 3.16 µM (active)

**Q.** What does the source list for `CN1CCc2cc(Cl)c(O)cc2[C@H](c2ccccc2)C1`?
**A.** Potency [1]: inactive; activation [2]: -21.3%

**Q.** Which Potency [5] does the source give for `N=c1ccn2c(n1)O[C@@H]1[C@@H](O)[C@H](CO)O[C@H]12` here?
**A.** inactive

**Q.** What about the Potency [1] of the same compound?
**A.** inactive

**Q.** What does the source list for `C[N+]1(C)[C@@H]2CC(OC(=O)[C@@H](CO)c3ccccc3)C[C@@H]1[C@H]1O[C@H]12` (some centres not stated)?
**A.** outcome [3]: inactive; activity, negative = inhibition [4, 7]: 5.68%; activity, negative = inhibition [4, 8]: -7.21%; Potency (AS120): inactive; Potency (ATS189): inactive; Potency (CP185): inactive; Potency (CP191): inactive; Potency (CP192): inactive; Potency (CP201): inactive; Potency (CP237): inactive; Potency (CP247): inactive; Potency (DIV30): inactive; Potency (HB3): inactive; Potency (P94_40): inactive; Potency (PC49): inactive; Potency (TAB113): inactive; Potency (W2): inactive

**Q.** With `CC(=O)N1CCN(c2ccc(OC[C@@H]3CO[C@@](Cn4ccnc4)(c4ccc(Cl)cc4Cl)O3)cc2)CC1` as the compound, how does the outcome [3] read?
**A.** inactive

**Q.** And the activity, negative = inhibition [4, 7]?
**A.** -14.8%

**Q.** What about the activity, negative = inhibition [4, 8] of the same compound?
**A.** -14.2%

**Q.** What about the Potency (AS120) of the same compound?
**A.** inactive

**Q.** What about the Potency (ATS189) of the same compound?
**A.** inactive

**Q.** And the Potency (CP185)?
**A.** inactive

**Q.** And the Potency (CP191)?
**A.** inactive

**Q.** And the Potency (CP192)?
**A.** inactive

**Q.** What about the Potency (CP201) of the same compound?
**A.** inactive

**Q.** What about the Potency (CP237) of the same compound?
**A.** inactive

**Q.** What about the Potency (CP247) of the same compound?
**A.** inactive

**Q.** And the Potency (DIV30)?
**A.** inactive

**Q.** What about the Potency (HB3) of the same compound?
**A.** inactive

**Q.** What about the Potency (P94_40) of the same compound?
**A.** inactive

**Q.** What about the Potency (PC49) of the same compound?
**A.** inactive

**Q.** What about the Potency (TAB113) of the same compound?
**A.** inactive

**Q.** And the Potency (W2)?
**A.** inactive

**Q.** With `CNC(=O)[C@@H]1O[C@@H](n2cnc3c(NCc4ccc(N)cc4)ncnc32)[C@@H](O)[C@H]1O` as the compound, how does the Potency [6] read?
**A.** 12.6 µM (active)

**Q.** Which Potency [5] does the source give for `O=C1OC(=O)[C@@H]2[C@@H]1[C@@H]1CC[C@H]2O1` here?
**A.** inactive

**Q.** Which Potency [2] does the source give for `N#CCCn1c(=O)c(-c2ccccc2)nc2cnc(N3CCNCC3)nc21` here?
**A.** 3.16 µM (active)

**Q.** Which Potency [5] does the source give for `O=C(O)CCCC[C@H]1CCSS1` here?
**A.** inactive

**Q.** And the Potency [6]?
**A.** inactive

**Q.** Which Potency [6] does the source give for `NC(=S)NCCC[C@@H](N)C(=O)O` here?
**A.** inactive

**Q.** For `C(=C/c1ccccc1)/CN1CCN(C(c2ccccc2)c2ccccc2)CC1`, which outcome [3] is on record?
**A.** inactive

**Q.** What about the activity, negative = inhibition ([4]; at 12.8 µM (top of the series), parasite line A) of the same compound?
**A.** 1.36%

**Q.** And the Potency (AS120)?
**A.** inactive

**Q.** What about the Potency (ATS189) of the same compound?
**A.** inactive

**Q.** And the Potency (CP185)?
**A.** inactive

**Q.** What about the Potency (CP191) of the same compound?
**A.** inactive

**Q.** What about the Potency (CP192) of the same compound?
**A.** inactive

**Q.** What about the Potency (CP201) of the same compound?
**A.** inactive

**Q.** What about the Potency (CP237) of the same compound?
**A.** 3.55 µM (active)

**Q.** What about the Potency (CP247) of the same compound?
**A.** inactive

**Q.** What about the Potency (DIV30) of the same compound?
**A.** inactive

**Q.** What about the Potency (HB3) of the same compound?
**A.** inactive

**Q.** And the Potency (P94_40)?
**A.** inactive

**Q.** And the Potency (PC49)?
**A.** inactive

**Q.** And the Potency (TAB113)?
**A.** inactive

**Q.** And the Potency (W2)?
**A.** 5.1 µM (active)
